Measurements: the supplement of paper PMC10941209
Unmarked numbers belong to inactive results.

Each molecule was assayed on Toxoplasma gondii RH 2F1 tachyzoites (intracellular in HFF) (assay: parasite survival relative to DMSO control; higher = less antiparasitic activity, active = 20 or less). Details: 1 µM; 72 h.
How it was run: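 Survival is the β-galactosidase-derived signal from intracellular Toxoplasma gondii RH-2F1 tachyzoites, expressed as a percentage of infected wells treated with DMSO. HFF cells (5 × 10^3 cells/well, 96-well plates) were infected with 5 × 10^3 parasites in D2 medium for 3 h and then treated with compound at 1 μM for 72 h at 37°C in 5% CO2. After lysis, CPRG was added and absorbance at 570 nm was read at 30 min, with 2 or more biological replicates.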

**Q.** For `C/C(=N\NC(=O)C1CC1c1ccccc1)c1ccc(NC(=O)c2ccco2)cc1` (stereo not given), which parasite survival is on record?
**A.** 47.3%

**Q.** Which parasite survival does the source give for `O=C(Nc1ccc(-c2ccccc2)cc1)C1=C(O)C(Cc2ccccc2)OC1=O` (stereo not given) here?
**A.** 54.1%

**Q.** Which parasite survival does the source give for `CC(Cc1ccccc1)C(=O)Nc1ccc(Cl)cc1C(=O)O` (stereo not given) here?
**A.** 42%

**Q.** How did the parasite survival turn out when `CCNC(=O)Nc1cc2c(-c3ccnc(C)c3)ccc(CNC(=O)OC)c2cn1` was run?
**A.** 31.9%

**Q.** For `CC(C)N(c1cc(-c2ccccc2)sc1C(=O)O)C(=O)[C@H]1CC[C@H](C)CC1`, which parasite survival is on record?
**A.** 65%

**Q.** How did the parasite survival turn out when `COc1nc2ccc(Br)cc2cc1[C@@H](c1ccccc1)[C@@](O)(CCN(C)C)c1cccc2ccccc12` was run?
**A.** 14% (active)

**Q.** Which parasite survival does the source give for `C[C@@H](NC(=O)c1cccc(-c2cnc(-c3cc4ccccc4cn3)[nH]2)c1)c1ccc(F)cc1` here?
**A.** 11.6% (active)

**Q.** Which parasite survival does the source give for `CCCCc1ccc(-c2nc(C)c(C(=O)OC)s2)cc1` here?
**A.** 64%

**Q.** `COc1ccc(SC(=O)N[C@H](CCC(=O)O)C(=O)O)cc1` was tested. Which parasite survival did it give?
**A.** 56.2%

**Q.** `O=C(CC1Sc2ncnn2C1=O)Nc1ccc(Br)cc1` (stereo not given) was tested. Which parasite survival did it give?
**A.** 28.1%

**Q.** For `CCc1nc2ccccn2c1C(=O)NCc1ccccc1`, which parasite survival is on record?
**A.** 79.5%

**Q.** With `O=C(NC(=O)N1CCCc2ccccc21)c1ccc(Cl)cc1Cl` as the molecule, how does the parasite survival read?
**A.** 55.9%

**Q.** Which parasite survival does the source give for `Nc1nc(Nc2ccc3nc(-c4ccc(F)cc4)cc(N)c3c2)cc(-c2ccccc2)n1` here?
**A.** 4.03% (active)

**Q.** With `CN(O)C(=O)c1cc2c(CN3CCC[C@H]3C(N)=O)cn(Cc3ccc(F)cc3)c2cn1` as the molecule, how does the parasite survival read?
**A.** 76.7%

**Q.** For `CC(C)Oc1ccc(-c2nc(-c3cccc4c3CC[C@@H]4NCCO)no2)cc1C#N`, which parasite survival is on record?
**A.** 41.9%

**Q.** `CCCC1(C2CC2)c2cc(Cl)ccc2NC(=O)N1C` (stereo not given) was tested. Which parasite survival did it give?
**A.** 70.4%

**Q.** `O=S(=O)(NCB(O)O)c1cc2c(Cl)ccc(Cl)c2s1` was tested. Which parasite survival did it give?
**A.** 54.4%

**Q.** With `Cc1cc(NS(=O)(=O)c2ccc(-c3ccc(F)cc3F)cc2)no1` as the molecule, how does the parasite survival read?
**A.** 55%

**Q.** With `COc1ccc(OCc2ccc(COc3c(Cl)cccc3Cl)cc2)c(Cl)c1` as the molecule, how does the parasite survival read?
**A.** 72%

**Q.** For `Clc1ccc(Cn2c(CN3CCCC3)nc3ccccc32)cc1`, which parasite survival is on record?
**A.** 42.2%

**Q.** `CC(=O)NC[C@H]1CN(c2ccc(N3CCSCC3)c(F)c2)C(=O)O1` was tested. Which parasite survival did it give?
**A.** 44%

**Q.** How did the parasite survival turn out when `NC(=O)c1ccc(I)c([N+](=O)[O-])c1` was run?
**A.** 59.1%

**Q.** With `COc1ccc(COc2cc3oc(=O)c4cc(C(C)O)ccc4c3cc2OC)cc1` (stereo not given) as the molecule, how does the parasite survival read?
**A.** 57%

**Q.** With `Nc1c(C(=O)NCc2ccco2)c2nc3ccccc3nc2n1CCN1CCCCC1` as the molecule, how does the parasite survival read?
**A.** 37%

**Q.** `CCCCCc1ccc(C(=O)NCCn2cc(CCCCCc3c[nH]c(N)n3)nn2)cc1` was tested. Which parasite survival did it give?
**A.** 67.5%

**Q.** With `Nc1nc(-c2ccccc2)nc2[nH]nc(Nc3ccc(C(F)(F)F)cc3)c12` as the molecule, how does the parasite survival read?
**A.** 35.1%

**Q.** For `c1cnc(NCc2ccc(CNc3ncccn3)cc2)nc1`, which parasite survival is on record?
**A.** 71.1%

**Q.** With `O=C(/C(=C/c1ccc(Cl)cc1Cl)n1ccnc1)c1ccc(Cl)cc1` as the molecule, how does the parasite survival read?
**A.** 10.2% (active)

**Q.** With `O=C(c1cc(O)nc2ccccc12)N1CCN(c2ccccc2)CC1` as the molecule, how does the parasite survival read?
**A.** 77.5%

**Q.** For `O=c1oc2ccc(Br)cc2cc1CSc1ncc[nH]1`, which parasite survival is on record?
**A.** 63.6%

**Q.** For `O=C(NCc1ccccc1Cl)c1cnc2ccccc2n1`, which parasite survival is on record?
**A.** 45.6%

**Q.** For `CC(C)n1cnc2c(NCc3ccccc3)nc(NCc3ccccc3)nc21`, which parasite survival is on record?
**A.** 39.1%

**Q.** `O=C(c1nc2c(C(F)(F)F)cc(C3CC3)cn2c1Cl)N1CCN([C@H]2CC[C@H](O)CC2)C(=O)C1` was tested. Which parasite survival did it give?
**A.** 21.1%

**Q.** With `CN(Cc1ccc(C(C)(C)C)cc1)Cc1cccc2ccccc12` as the molecule, how does the parasite survival read?
**A.** 37.9%

**Q.** `Cc1c[nH]c(=O)nc1NCc1ccccc1` was tested. Which parasite survival did it give?
**A.** 49.9%

**Q.** How did the parasite survival turn out when `CCOc1noc2cc(OCCC3CCN(c4ccc(C)nn4)CC3)ccc12` was run?
**A.** 45%

**Q.** Which parasite survival does the source give for `Cc1c(CN(C)C(=O)/C=C/c2cnc3c(c2)C(C)(C)C(=O)N3)oc2ccccc12` here?
**A.** 54.1%

**Q.** With `CCO/N=C/c1ccc(OCCCCN2CCN(c3ccncc3)C2=O)cc1` as the molecule, how does the parasite survival read?
**A.** 47.7%

**Q.** How did the parasite survival turn out when `CN(C)c1[nH]c(=O)ncc1F` was run?
**A.** 36.6%

**Q.** How did the parasite survival turn out when `CC1=C(/C=C/C(C)=C/C=C/C(C)=C/C(=O)Nc2ccc(O)cc2)C(C)(C)CCC1` was run?
**A.** 35.7%
